Screens deposited in PubChem BioAssay by National Center for Advancing Translational Sciences (NCATS).
Mito fusion act: qHTS Assay for Small Molecule Inhibitors of Mitochondrial Division or Activators of Mitochondrial Fusion | S. cerevisiae fusion-defective mutant growth rescue, CellTiterGlo 48 h | Potency, µM (series often up to 46.1 µM), for the others: at the highest dose growth rescue (activation), most hits filed as activators | 320,000 tested, 0.23% active; note: % of control where 0% means no effect; nearly all actives have a fitted effect of over 45% in size
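Temperature-sensitive fusion-defective S. cerevisiae (e.g. fzo1-1, mgm1-5) were grown with compound in YPEG medium (3% ethanol, 3% glycerol) for 48 hours at 37C. Growth rescue was measured as viability by CellTiterGlo luminescence after 10 minutes at ambient.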
BRCA1 expr up: qHTS Assay to Identify Small Molecule Activators of BRCA1 Expression. MCF7-BRCA1-FFLuc reporter, luminescence, 48 h; response scale: scaled: vehicle 0%, 10 µM genistein 100%. Potency, µM (series often up to 46.1 µM), without a hit: at the top dose activation, most hits filed as activators. 380,000 tested, 1.1% active; note: nearly all actives have a fitted effect of over 80% in size
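Luminescence from a BRCA1-driven firefly luciferase in MCF7 cells was the read-out, taken 15 min after substrate addition following 48 h compound exposure at 37 °C. Data were normalized to a 10 microM genistein control and DMSO vehicle.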
GLP1R inv ag: qHTS of GLP-1 Receptor Inverse Agonists (Inhibition Mode) | Glucagon-like peptide 1 receptor (Homo sapiens), P43220 | HEK293 GLP-1R CRE-luciferase, luminescence, 24 h; GLP-1R form is constitutively active | Potency, µM (highest dose often 38.3 µM), for the others: at the top dose activity change, negative = inhibition, hits mostly inhibitors | 410,000 tested, 1.6% active; note: % is set by controls: 0 for no effect and ±100 for the full control effect; nearly all actives have a fitted effect of over 55% in size
Target sequence (P43220 whole entry, looked up): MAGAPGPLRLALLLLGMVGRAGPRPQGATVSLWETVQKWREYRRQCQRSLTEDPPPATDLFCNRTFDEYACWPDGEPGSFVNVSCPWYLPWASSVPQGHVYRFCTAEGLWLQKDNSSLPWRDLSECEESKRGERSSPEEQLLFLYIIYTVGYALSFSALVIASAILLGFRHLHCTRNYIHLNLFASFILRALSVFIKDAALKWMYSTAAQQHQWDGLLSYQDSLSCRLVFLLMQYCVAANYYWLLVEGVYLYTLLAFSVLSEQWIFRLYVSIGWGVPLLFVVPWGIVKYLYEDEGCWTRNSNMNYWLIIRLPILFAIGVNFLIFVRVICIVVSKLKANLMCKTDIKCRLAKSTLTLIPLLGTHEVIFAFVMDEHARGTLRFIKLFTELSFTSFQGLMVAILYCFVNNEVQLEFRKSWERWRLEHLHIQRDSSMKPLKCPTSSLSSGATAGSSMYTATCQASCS
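Constitutively active GLP-1R drives a cAMP-responsive luciferase in stably transfected HEK293 cells; test compounds are added after overnight (12 h) attachment and left 24 hr, and signal loss in luminescence marks inhibition.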
GLP1R ag: qHTS of GLP-1 Receptor Agonists. HEK293 GLP-1R CRE-luciferase, luminescence, 4-6 h; cells express a hypersensitive GLP-1R form. Potency, µM (highest dose often 45.6 µM), for inactives: top-dose activation, actives largely listed as activators. 380,000 tested, 0.007% active; note: % of control where 0% means no effect
GLP1R cytotox: qHTS of GLP-1 Receptor Inverse Agonists: Cytotox Screen. Potency, µM (series often up to 38.3 µM), without a hit: at the highest dose activity change, negative = inhibition, actives largely listed as inhibitors. 410,000 tested, 0.13% active. HEK293 cAMP-luciferase reporter cells, luminescence, 24 h. AID 624418, 2012;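 note: loss of luciferase light is scored as toxicity; % is set by controls: 0 for no effect and ±100 for the full control effect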
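Seeding density was 200 cells/uL; after overnight-length (12 h) culture, 23 nL compounds went on for 24 h at 37 °C. Readout used a luciferase detection reagent, luminescence taken after 12 min at room temperature.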
An asterisk follows results filed as active; ? = inconclusive; · = no result shown; [ ] = another dose, or the depositor's remark. In the library only some 2.8% were active in any assay of this set; here they are far more common. Calls come from the whole dose curve; as a rule, active = well fitted curve in the direction sought with a large enough effect; inconclusive = small, poorly fitted or top-dose-only effect, or another doubt; inactive = no such curve, though single readings can be large; an effect the other way counts as inactive or inconclusive. Potency is the fitted concentration of half-maximal effect.

SMILES	Mito fusion act	BRCA1 expr up	GLP1R inv ag	GLP1R ag	GLP1R cytotox
Cc1ccc(-c2cc(C(=O)Oc3ccc(C#N)cc3)no2)cc1C	·	-10.9%	8.9%	·	2.1%
Cc1ccc(C)c(OCC(=O)Nc2ccc3c(c2)OCO3)c1C	1.0%	-5.6%	7.94µM*	6.6%	?
CCOC(=O)c1cnc(-n2nc(C)cc2C)nc1Nc1ccc(C)cc1	12.0%	-10.7%	?	0.1%	?
COc1ccc(C(=O)N2CCCC(C(=O)N3CCCCCC3)C2)cc1 (configuration not stated)	-0.3%	6.4%	-15.0%	-2.0%	-23.4%
O=C(Nc1ccc(Cl)c([N+](=O)[O-])c1)C(Sc1ccccc1)c1ccccc1 (configuration not stated)	-24.8%	-92.7%	8.91µM*	-1.0%	?
O=C(CCC(=O)N/N=C/c1ccco1)N/N=C/c1ccco1	-0.6%	-1.0%	1.4%	0.3%	1.9%
CN1CCN(S(=O)(=O)c2ccc(=O)[nH]c2)CC1	-2.9%	-1.9%	0.0%	-14.4%	-17.4%
Nc1c(C(=O)Nc2ccc(Cl)cc2)oc2ccccc12	8.4%	2.51µM*	?	-0.1%	-2.3%
Cn1cccc1C(=O)OCC(=O)Nc1ccc2c(c1)OCCO2	·	2µM*	?	-13.2%	-4.6%
O=C1CCN(CCc2ccccc2)CCN1[C@H](COc1ccccc1)Cc1ccccc1	21.4%	-16.2%	10µM*	-4.8%	-17.3%
Cc1cc([N+](=O)[O-])ccc1NC(=S)NC(=O)Cc1ccccc1	4.5%	-0.1%	?	15.0%	-13.7%
O=C(NCCc1ccccc1)c1ccc(Br)o1	-0.8%	7.08µM*	6.4%	11.4%	3.9%
O=C(Nc1ccc(SC(F)F)cc1)c1ccccc1F	3.4%	?	?	-12.8%	1.2%
O=C(Nc1nc(-c2ccncc2)cs1)C1c2ccccc2Oc2ccccc21	11.2µM*	-50.1%	?	-1.2%	-6.8%
CCC(=O)NC(c1ccco1)c1cc(Cl)c2cccnc2c1O (configuration not stated)	9.1%	-88.1%	7.08µM*	3.9%	?
CCN(CCn1cccn1)C(=O)CCc1nnc(CCCc2ccccc2)o1	-10.5%	12.6µM*	10.4%	11.7%	-8.5%
COc1ccc(NC(=O)CN(C)C(=O)C(C)Sc2ccccc2)cc1 (configuration not stated)	-0.2%	-7.5%	7.5%	-0.8%	-3.1%
CCOC(=O)c1c(N)sc(C(=O)Nc2ccc3c(c2)OCO3)c1C	17.3%	0.0%	5.62µM*	-11.3%	?
COc1ccc(-c2cc(C)no2)cc1S(=O)(=O)N1CCCN(Cc2ccccc2Cl)C1	-18.2%	-24.7%	8.91µM*	7.9%	-2.2%
COC(=O)c1c(NC(=S)NN2CCN(C)CC2)sc2c1CCC(C)C2 (configuration not stated)	-23.4%	-85.0%	10µM*	15.4%	?
S=C1NC2(CCCCC2)Cc2ccccc21	-4.9%	-6.9%	?	11.6%	?
Cc1ccc2c(c1)c1c(n2CC(O)CNC(C)(C)C)CCCC1 (configuration not stated)	-2.3%	-40.4%	10µM*	3.4%	-26.4%
CCCCCc1ccc(-c2cn(CC3CCCCC3)nn2)cc1	0.0%	-3.2%	-7.7%	-4.3%	?
Cn1cccc1-c1cc(C(=O)N/N=C/c2ccccc2Cl)[nH]n1	-2.6%	8.91µM*	-27.9%	16.2%	-5.5%
c1ccc(CNCCC(Cc2ccccc2)c2ccco2)cc1 (configuration not stated)	-2.8%	-47.7%	8.91µM*	-5.7%	?
CCCN(CCC)CCCNC(=O)c1cc2c(=O)[nH]c3ccccc3c2s1	2.1%	-8.7%	-8.7%	9.7%	-5.5%
CN1CCN(c2ccc(NC(=O)COc3cccc4ccccc34)cc2)CC1	-8.3%	-6.6%	10µM*	14.0%	1.3%
